# Laboratory results: PubChem BioAssay (EPA / NIEHS)
# Where “and” joins values, the source holds several entries; their conditions need not be identical. Equal values may be shown once. Results filed as inconclusive are left out. A structure can be active in one record and inactive in another. Calls of active or inactive are those of the source. How the source made its calls: active means hit-call score of the fitted dose curve at least 0.9, where 1 is the maximum; inconclusive means response in the unintended direction; inactive means score below 0.9.
# Columns and labels:
# [1] = target: human Sirtuin 1 (SIRT1), SIRT1 (gene 23411) (UniProt Q96EB6); assay: NVS_ENZ_hSIRT1: NovaScreen (NVS) Enzymatic Assay for human Sirtuin 1 (SIRT1) (AID 2283219)
# human Sirtuin 1 (SIRT1), SIRT1 (gene 23411), sequence (Q96EB6 whole entry, looked up): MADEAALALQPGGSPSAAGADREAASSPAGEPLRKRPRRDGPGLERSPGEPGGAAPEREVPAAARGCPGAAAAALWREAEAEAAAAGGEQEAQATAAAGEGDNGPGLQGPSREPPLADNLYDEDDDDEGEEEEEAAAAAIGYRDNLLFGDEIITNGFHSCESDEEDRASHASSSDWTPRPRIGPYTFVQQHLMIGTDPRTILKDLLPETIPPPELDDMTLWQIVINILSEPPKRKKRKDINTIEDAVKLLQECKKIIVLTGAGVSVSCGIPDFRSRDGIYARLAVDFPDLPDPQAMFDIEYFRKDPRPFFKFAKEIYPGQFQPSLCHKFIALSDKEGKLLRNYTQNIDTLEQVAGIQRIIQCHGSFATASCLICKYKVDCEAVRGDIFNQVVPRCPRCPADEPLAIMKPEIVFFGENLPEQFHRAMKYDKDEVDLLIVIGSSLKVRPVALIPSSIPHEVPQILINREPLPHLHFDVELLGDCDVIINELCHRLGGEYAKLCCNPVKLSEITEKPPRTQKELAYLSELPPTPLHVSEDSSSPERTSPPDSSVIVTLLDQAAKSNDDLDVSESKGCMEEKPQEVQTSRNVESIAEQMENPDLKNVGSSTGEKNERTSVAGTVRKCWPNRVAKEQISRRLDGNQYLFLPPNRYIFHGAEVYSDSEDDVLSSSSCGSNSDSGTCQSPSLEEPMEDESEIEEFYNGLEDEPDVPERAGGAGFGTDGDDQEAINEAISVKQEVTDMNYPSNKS
# How it was run: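 Cell-free recombinant SIRT1 with a fluorescent substrate; substrate and product separated by electrophoretic mobility shift and read by fluorescence intensity, 1 h after dosing. Primary screen at 25 uM in duplicate; hits re-run in concentration-response up to 50 uM, relative to DMSO.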
# [2] = target: human Sirtuin 3 (SIRT3), SIRT3 (gene 23410) (UniProt Q9NTG7); assay: NVS_ENZ_hSIRT3: NovaScreen (NVS) Enzymatic Assay for human Sirtuin 3 (SIRT3) (AID 2283222)
# human Sirtuin 3 (SIRT3), SIRT3 (gene 23410), sequence (Q9NTG7 whole entry, looked up): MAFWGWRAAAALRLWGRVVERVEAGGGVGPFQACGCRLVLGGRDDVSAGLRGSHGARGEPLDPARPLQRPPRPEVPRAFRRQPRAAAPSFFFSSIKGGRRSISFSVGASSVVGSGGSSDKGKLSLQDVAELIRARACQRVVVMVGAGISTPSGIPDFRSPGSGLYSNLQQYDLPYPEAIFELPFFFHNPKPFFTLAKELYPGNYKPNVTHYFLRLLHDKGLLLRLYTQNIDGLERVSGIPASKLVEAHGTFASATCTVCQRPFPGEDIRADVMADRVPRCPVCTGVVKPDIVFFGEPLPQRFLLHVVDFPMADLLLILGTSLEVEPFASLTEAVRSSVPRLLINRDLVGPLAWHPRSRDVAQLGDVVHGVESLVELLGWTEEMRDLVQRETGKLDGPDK
# Protocol: NVS_ENZ_hSIRT3 is a biochemical, single-readout assay that uses extracted gene-proteins in a cell-free assay. Measurements were taken 1 hour after chemical dosing in a 384-well plate.NVS_ENZ_hSIRT3 is one of one assay component(s) measured or calculated from the NVS_ENZ_hSIRT3 assay. It is designed to make measurements of enzyme activity, a form of enzyme reporter, as detected with fluorescence intensity signals by Fluorescence and electrophoretic mobility shift technology.Data from the assay component NVS_ENZ_hSIRT3 was analyzed into 1 assay endpoint. This assay endpoint, NVS_ENZ_hSIRT3, was analyzed in the positive analysis fitting direction relative to DMSO as the negative control and baseline of activity. Using a type of enzyme reporter, loss-of-signal activity can be used to understand changes in the enzymatic activity as they relate to the gene SIRT3. Furthermore, this assay endpoint can be referred to as a primary readout, because this assay has produced multiple assay endpoints where this one serves a enzymatic activity function. To generalize the intended target to other relatable targets, this assay endpoint is annotated to the hydrolase intended target family, where the subfamily is protein deacetylase.
# Binding assays used specific radioligands (tritiated, iodinated) with non-radioactive competitive displacement ligands in agonist or antagonist protocols (as indicated) and various reference compounds and inhibitors to titrate specific binding to receptors and transporters. Most enzyme assays (CYPs, kinases, phosphatases, proteases, HDACs) used recombinant protein and specific substrates (fluorescence mostly, some colorimetric and radioactive) and inhibitors, followed by a biochemical separation of substrate and product. All assays for the biochemical HTS were initially run in duplicate at a single concentration (10 uM for CYP450 assays and 25 uM for all others). Assay-chemical combinations meeting a pre-defined threshold (e.g., 30% inhibition and other criteria defined below) were then run in singleton concentration-response format with maximum concentration of 20 uM for CYPs and 50 uM for all others. Each assay was run with positive and negative controls, and concurrent controls on every plate. The follow-up (secondary) screen tested active chemical-pairs in concentration series, as well as a few additional assays not tested in the primary screen, some selected negative inactives, and several cases re-run in the concentration series for confirmatory purposes.
# [3] = target: human SRC Proto-Oncogene, Non-receptor Tyrosine Kinase (SRC), SRC (gene 6714) (UniProt P12931); assay: NVS_ENZ_hSRC: NovaScreen (NVS) Enzymatic Assay for human SRC Proto-Oncogene, Non-receptor Tyrosine Kinase (SRC) (AID 2283223)
# human SRC Proto-Oncogene, Non-receptor Tyrosine Kinase (SRC), SRC (gene 6714), sequence (P12931 whole entry, looked up): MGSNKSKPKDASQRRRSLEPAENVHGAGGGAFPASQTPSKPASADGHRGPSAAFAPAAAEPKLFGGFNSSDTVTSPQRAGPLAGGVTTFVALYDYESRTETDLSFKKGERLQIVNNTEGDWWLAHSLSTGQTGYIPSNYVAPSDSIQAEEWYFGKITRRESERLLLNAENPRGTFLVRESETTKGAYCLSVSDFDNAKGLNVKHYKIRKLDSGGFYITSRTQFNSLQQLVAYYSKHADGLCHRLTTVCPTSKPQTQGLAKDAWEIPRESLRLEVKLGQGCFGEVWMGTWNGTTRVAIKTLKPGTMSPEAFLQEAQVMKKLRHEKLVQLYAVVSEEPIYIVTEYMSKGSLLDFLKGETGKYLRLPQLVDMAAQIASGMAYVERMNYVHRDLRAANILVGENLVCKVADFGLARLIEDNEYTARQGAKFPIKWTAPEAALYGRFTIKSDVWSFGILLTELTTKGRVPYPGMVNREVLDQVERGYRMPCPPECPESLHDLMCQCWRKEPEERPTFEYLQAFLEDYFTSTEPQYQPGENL
# How it was run: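 Cell-free kinase activity assay with fluorescent substrate, product separated by electrophoretic mobility shift, read 1 h after dosing. Duplicate single point at 25 uM, then concentration-response up to 50 uM; loss of signal versus DMSO.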
# [4] = target: human Tropomyosin Receptor Kinase A (TRKA), NTRK1 (gene 4914) (UniProt P04629); assay: NVS_ENZ_hTrkA: NovaScreen (NVS) Enzymatic Assay for human Tropomyosin Receptor Kinase A (TRKA) (AID 2283224)
# human Tropomyosin Receptor Kinase A (TRKA), NTRK1 (gene 4914), sequence (P04629 whole entry, looked up): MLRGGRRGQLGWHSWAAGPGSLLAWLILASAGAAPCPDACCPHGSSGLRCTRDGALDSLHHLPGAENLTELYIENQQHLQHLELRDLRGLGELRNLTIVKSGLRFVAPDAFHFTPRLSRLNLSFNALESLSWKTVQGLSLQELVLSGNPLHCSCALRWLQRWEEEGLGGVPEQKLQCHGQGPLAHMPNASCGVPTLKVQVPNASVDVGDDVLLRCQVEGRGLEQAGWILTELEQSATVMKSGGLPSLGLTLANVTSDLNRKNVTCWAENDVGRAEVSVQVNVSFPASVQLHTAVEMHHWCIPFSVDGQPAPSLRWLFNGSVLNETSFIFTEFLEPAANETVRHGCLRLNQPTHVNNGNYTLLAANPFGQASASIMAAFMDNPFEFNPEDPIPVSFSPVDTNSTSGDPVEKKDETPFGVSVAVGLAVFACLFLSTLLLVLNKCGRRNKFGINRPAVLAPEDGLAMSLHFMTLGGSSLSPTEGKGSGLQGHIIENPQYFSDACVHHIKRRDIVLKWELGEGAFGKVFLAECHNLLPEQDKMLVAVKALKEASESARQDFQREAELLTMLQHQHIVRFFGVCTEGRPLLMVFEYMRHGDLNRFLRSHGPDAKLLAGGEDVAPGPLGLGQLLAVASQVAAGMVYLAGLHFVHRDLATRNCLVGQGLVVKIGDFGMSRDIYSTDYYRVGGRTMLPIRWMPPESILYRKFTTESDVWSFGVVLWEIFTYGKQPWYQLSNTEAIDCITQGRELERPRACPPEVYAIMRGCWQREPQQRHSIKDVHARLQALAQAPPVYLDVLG
# How it was run: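 Recombinant human TrkA activity read after 1 h by fluorescence with electrophoretic mobility shift separating substrate and product. Primary screen in duplicate at 25 uM; actives were rerun in concentration-response up to 50 uM. Loss of signal versus DMSO.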
# [5] = target: human Vascular Endothelial Growth Factor Receptor 1 (VEGFR1), FLT1 (gene 2321) (UniProt P17948); assay: NVS_ENZ_hVEGFR1: NovaScreen (NVS) Enzymatic Assay for human Vascular Endothelial Growth Factor Receptor 1 (VEGFR1) (AID 2283226)
# How it was run: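 Cell-free assay of recombinant human VEGFR1 kinase with substrate, measured 1 h after dosing; fluorescence with electrophoretic mobility-shift separation of substrate and product, referenced to DMSO; primary screen at 25 uM in duplicate, actives then run in concentration series.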
# [6] = target: rabbit Imidazoline 2 Central (I2C), CKB (gene 100009085) (UniProt P00567); assay: NVS_ENZ_rabI2C: NovaScreen (NVS) Enzymatic Assay for rabbit Imidazoline 2 Central (I2C) (AID 2283228)
# rabbit Imidazoline 2 Central (I2C), CKB (gene 100009085), sequence (P00567 whole entry, looked up): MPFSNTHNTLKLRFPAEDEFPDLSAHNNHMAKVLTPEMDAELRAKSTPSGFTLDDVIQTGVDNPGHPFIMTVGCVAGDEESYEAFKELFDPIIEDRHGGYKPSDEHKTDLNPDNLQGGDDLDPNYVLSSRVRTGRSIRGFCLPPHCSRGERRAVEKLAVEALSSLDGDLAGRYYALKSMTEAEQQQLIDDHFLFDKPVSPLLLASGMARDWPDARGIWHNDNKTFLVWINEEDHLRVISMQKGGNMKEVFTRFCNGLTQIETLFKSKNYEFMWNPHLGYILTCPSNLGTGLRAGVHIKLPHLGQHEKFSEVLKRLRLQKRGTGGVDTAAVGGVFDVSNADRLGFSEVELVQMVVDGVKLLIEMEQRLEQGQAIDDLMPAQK
# How it was run: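 Rabbit brain membranes, cell-free; readout by filter-based scintillation counting 1.5 hours after dosing, loss of signal vs DMSO. Initial duplicate test at 25 uM, then concentration-response with 50 uM top concentration.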
# [7] = target: human Vascular Endothelial Growth Factor Receptor 3 (VEGFR3), FLT4 (gene 2324) (UniProt P35916); assay: NVS_ENZ_hVEGFR3: NovaScreen (NVS) Enzymatic Assay for human Vascular Endothelial Growth Factor Receptor 3 (VEGFR3) (AID 2283229)
# How it was run: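 Cell-free recombinant VEGFR3 kinase reaction with fluorescent substrate, read 1 h after dosing by electrophoretic mobility shift separation of substrate and product. Single-concentration duplicate screen at 25 uM, then concentration-response up to 50 uM; loss of activity versus DMSO.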
# [8] = target: human Vascular Endothelial Growth Factor Receptor 2 (VEGFR2), KDR (gene 3791) (UniProt P35968); assay: NVS_ENZ_hVEGFR2: NovaScreen (NVS) Enzymatic Assay for human Vascular Endothelial Growth Factor Receptor 2 (VEGFR2) (AID 2283230)
# human Vascular Endothelial Growth Factor Receptor 2 (VEGFR2), KDR (gene 3791), sequence (P35968 whole entry, looked up): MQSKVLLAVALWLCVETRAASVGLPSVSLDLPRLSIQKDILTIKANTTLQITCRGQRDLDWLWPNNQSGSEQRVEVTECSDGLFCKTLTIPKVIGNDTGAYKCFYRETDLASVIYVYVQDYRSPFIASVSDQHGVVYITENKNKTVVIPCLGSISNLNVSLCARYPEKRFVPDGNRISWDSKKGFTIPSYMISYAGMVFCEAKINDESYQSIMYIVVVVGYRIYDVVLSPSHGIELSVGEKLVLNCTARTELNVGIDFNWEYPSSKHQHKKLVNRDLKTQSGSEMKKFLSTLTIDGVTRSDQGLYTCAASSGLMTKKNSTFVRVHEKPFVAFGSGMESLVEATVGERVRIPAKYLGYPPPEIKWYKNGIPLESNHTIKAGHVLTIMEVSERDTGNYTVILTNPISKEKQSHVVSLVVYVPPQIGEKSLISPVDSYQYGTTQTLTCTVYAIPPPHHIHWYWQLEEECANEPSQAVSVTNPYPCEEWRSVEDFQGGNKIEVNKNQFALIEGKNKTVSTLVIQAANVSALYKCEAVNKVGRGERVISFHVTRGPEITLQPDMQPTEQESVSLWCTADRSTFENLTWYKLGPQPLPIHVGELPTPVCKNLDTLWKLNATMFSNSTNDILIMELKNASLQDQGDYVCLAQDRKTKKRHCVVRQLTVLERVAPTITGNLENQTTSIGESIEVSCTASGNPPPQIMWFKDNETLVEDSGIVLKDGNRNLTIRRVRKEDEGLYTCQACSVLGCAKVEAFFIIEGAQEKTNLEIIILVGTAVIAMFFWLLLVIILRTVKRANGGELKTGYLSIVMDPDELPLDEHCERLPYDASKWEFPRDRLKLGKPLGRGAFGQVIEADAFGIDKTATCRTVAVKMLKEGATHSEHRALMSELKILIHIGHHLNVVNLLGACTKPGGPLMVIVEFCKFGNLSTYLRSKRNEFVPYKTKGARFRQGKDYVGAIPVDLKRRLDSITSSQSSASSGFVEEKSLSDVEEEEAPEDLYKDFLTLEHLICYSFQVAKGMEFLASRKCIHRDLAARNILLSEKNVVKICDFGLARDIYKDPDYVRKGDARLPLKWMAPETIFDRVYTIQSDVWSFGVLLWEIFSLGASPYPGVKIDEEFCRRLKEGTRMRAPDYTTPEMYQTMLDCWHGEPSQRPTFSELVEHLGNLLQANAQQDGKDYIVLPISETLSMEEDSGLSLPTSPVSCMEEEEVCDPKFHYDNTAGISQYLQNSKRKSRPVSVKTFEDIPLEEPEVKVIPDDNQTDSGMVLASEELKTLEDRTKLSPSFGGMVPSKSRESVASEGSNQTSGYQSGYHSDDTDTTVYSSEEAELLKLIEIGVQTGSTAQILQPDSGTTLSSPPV
# How it was run: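 Cell-free recombinant VEGFR2 kinase, fluorescent substrate with electrophoretic mobility-shift separation; read 1 h after dosing. Screened at 25 uM in duplicate, hits to concentration-response up to 50 uM; loss-of-signal versus DMSO.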
# [9] = target: sheep Cyclooxygenase-2 (Cox2), PTGS2 (gene 443460) (UniProt P79208); assay: NVS_ENZ_oCOX2: NovaScreen (NVS) Enzymatic Assay for sheep Cyclooxygenase-2 (Cox2) (AID 2283231)
# sheep Cyclooxygenase-2 (Cox2), PTGS2 (gene 443460), sequence (P79208 whole entry, looked up): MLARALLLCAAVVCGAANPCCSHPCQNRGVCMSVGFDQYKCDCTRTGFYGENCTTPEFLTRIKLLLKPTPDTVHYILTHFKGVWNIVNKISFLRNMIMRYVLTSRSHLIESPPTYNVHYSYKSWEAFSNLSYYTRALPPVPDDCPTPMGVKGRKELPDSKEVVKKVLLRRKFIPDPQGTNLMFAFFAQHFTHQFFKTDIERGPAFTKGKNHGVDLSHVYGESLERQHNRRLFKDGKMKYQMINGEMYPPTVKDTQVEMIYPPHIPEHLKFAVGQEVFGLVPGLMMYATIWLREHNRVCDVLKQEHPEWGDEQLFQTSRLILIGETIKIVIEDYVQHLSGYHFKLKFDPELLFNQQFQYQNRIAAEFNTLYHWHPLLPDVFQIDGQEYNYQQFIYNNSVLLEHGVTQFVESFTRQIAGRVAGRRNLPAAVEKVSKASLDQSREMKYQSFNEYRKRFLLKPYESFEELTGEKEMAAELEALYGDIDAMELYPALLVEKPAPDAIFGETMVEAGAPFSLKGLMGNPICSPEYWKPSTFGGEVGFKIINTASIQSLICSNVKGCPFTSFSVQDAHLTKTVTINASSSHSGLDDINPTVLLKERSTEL
# How it was run: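 Compounds were first run at 25 uM in duplicate against tissue-extracted ovine COX-2; those passing a preset inhibition threshold went to singleton concentration-response testing with a 50 uM maximum. Read-out: absorbance at 0.66 hour.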
# [10] = target: rat Catechol-O-Methyl Transferase (COMT), Comt (gene 24267) (UniProt P22734); assay: NVS_ENZ_rCOMT: NovaScreen (NVS) Enzymatic Assay for rat Catechol-O-Methyl Transferase (COMT) (AID 2283235)
# How it was run: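 Cell-free enzyme activity with protein extracted from rat dorsal striatum, measured by HPLC with absorbance detection. Compounds screened at 25 uM in duplicate; actives then run in concentration-response up to 50 uM, loss of signal versus DMSO.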
smiles,measurement,setting,value
S=C(S)NCCNC(=S)S.[Mn+2].[S-]C([S-])=NCCN=C([S-])[S-].[Zn+2],AC50,[1],3.63 µM (active) and 4.01 µM (active) and 3.03 µM (active)
same,AC50,[2],25 µM (active)
same,outcome,[2],inactive
same,AC50,[3],1.47 µM (active)
same,AC50,[4],22.1 µM (active)
same,AC50,[5],7.01 µM (active)
same,outcome,[5],inactive
same,AC50,[6],1.34 µM (active)
same,outcome,[6],inactive
same,AC50,[7],2.42 µM (active) and 1.31 µM (active)
same,AC50,[8],4.23 µM (active) and 3.35 µM (active)
same,AC50,[9],12.5 µM (active)
same,AC50,[10],21.1 µM (active)
CC(C)(c1ccc(O)cc1)c1ccc(O)cc1,outcome,[1],inactive
same,AC50,[4],15.4 µM (active)
same,outcome,[5],inactive
same,outcome,[7],inactive
same,outcome,[8],inactive
same,outcome,[9],inactive
N#CSCSc1nc2ccccc2s1,AC50,[1],10.7 µM (active)
same,outcome,[8],inactive
N[C@@H](Cc1cc(I)c(Oc2ccc(O)c(I)c2)c(I)c1)C(=O)O,AC50,[8],6.72 µM (active)
O=C(c1ccc(O)cc1O)c1ccc(O)cc1O,AC50,[3],15 µM (active)
same,AC50,[4],25 µM (active)
same,AC50,[5],25 µM (active)
same,AC50,[8],14.6 µM (active)
Oc1ccc(C(c2ccc(O)cc2)C(Cl)(Cl)Cl)cc1,AC50,[2],19.4 µM (active)
same,AC50,[4],15 µM (active)
CC(C)CCCCCCc1ccc(O)cc1,outcome,[1],inactive
same,outcome,[4],inactive
CCOC(=O)c1ccc(O)cc1,outcome,[7],inactive
c1ccc2[nH]c(-c3cscn3)nc2c1,AC50,[3],25 µM (active)
same,AC50,[4],8.41 µM (active)
same,AC50,[6],4.07 µM (active)
C=CCOC(Cn1ccnc1)c1ccc(Cl)cc1Cl (stereo not given),AC50,[6],25 µM (active)
C[C@]12C[C@H](O)[C@H]3[C@@H](CCC4=CC(=O)CC[C@@]43C)[C@@H]1CC[C@@H]2C(=O)CO,outcome,[9],inactive
S=C([S-])NCCNC(=S)[S-].[Mn+2],AC50,[1],15.4 µM (active)
same,AC50,[2],7.6 µM (active)
same,outcome,[6],inactive
same,AC50,[8],13.8 µM (active)
CCCCC(CC)CN1C(=O)C2C3C=CC(C3)C2C1=O (stereo not given),outcome,[6],inactive
O=C(O)C1(C(=O)Nc2ccc(Cl)cc2Cl)CC1,AC50,[7],14.9 µM (active)
same,outcome,[8],inactive
COCCO,outcome,[5],inactive
same,outcome,[7],inactive
